Measurements: PubChem BioAssay (Tox21)
Results filed as inconclusive are left out. Values without a mark were called inactive. Calls follow the shape of the dose curve; as a rule, active = well fitted activation curve with a large enough effect in the repeat runs; inconclusive = weak or mixed curves; inactive = flat fitted curve, though single readings scatter.

Experiment: A CellTox Green Cytotoxicity Assay to monitor cytotoxicity in HEK293 cells - 32 hour (AID 1224881); also: nearly all actives have a fitted effect of over 40% in size
Settings: CellTox Green fluorescence; series mostly up to 76.8 µM; cytotoxicity increase: at the top concentration
Description: National Center for Advancing Translational Sciences [NCATS]
NIH Chemical Genomics Center [NCGC]
U.S. Environmental Protection Agency [EPA]
National Institutes of Environmental Health Sciences [NIEHS]
National Toxicology Program [NTP]
Cell-based models are critical for drug discovery. Determining the natural cytotoxic effects resulting from test compounds is an essential research activity. A CellTox Green Cytotoxicity Assay to monitor cytotoxicity in real time of continues cell culture during 40 hours of the compound treatment was used to screen Tox21 10K library compounds in Hek293 cells. CellTox Green Cytotoxicity Assay is a nonlytic, homogeneous, biofluorescent method to measure cytotoxicity in cell culture after experimental manipulation. The assay system uses a proprietary asymmetric cyanine dye that is excluded from viable cells but preferentially stains the dead cell's DNA. […] Viable cells produce no appreciable increases in fluorescence. Therefore, the fluorescence signal produced by the binding interaction with dead cell DNA is proportional to cytotoxicity.
The mixture of Hek293 cell suspension and reagents were dispensed at 600cells/6 ul/well in 1536-well tissue culture treated black solid bottom plates using a Multidrop dispenser. After the assay plates were incubated at a 37 C/5% CO2 incubator for 5 hours, 23 nL of compounds dissolved in DMSO, positive and negative controls was transferred to the assay plate by a pintool work station. The plates were incubated at 37 C for 40 hours. The fluorescence intensity were measured at 0h, 8h, 16h, 24h, 32h and 40h time points using ViewLux plate reader during compound treatment.
% is scaled to controls: 0 for no effect and ±100 for the full control effect.

SMILES	cytotoxicity increase
CCCOC(=O)CCCCC(=O)OCCC	-6.55%
CCOC(=O)CCCCCCCCC(=O)OCC	10.3%
c1ccccc1	-2.24%
C=CCOc1c(Br)cc(Br)cc1Br	-10.2%
CC(=O)OCCCc1ccccc1	1.99%
NC(=O)NNC(N)=O	-5.68%
CCOC(=O)CC#N	3.39%
CCCCCCCCC(=O)OCC	-0.879%
OC(CCN1CCCCC1)(c1ccccc1)c1ccccc1	4.06% [at 35.3 µM]
Nc1ccc(/C=C/c2ccc(N)cc2S(=O)(=O)O)c(S(=O)(=O)O)c1	-0.592% [at 0.29 µM]
Cc1ccc(S(=O)(=O)NC(=O)NC2CCCCCCC2)cc1	4.36% [at 35.3 µM]
CCOC(=O)OCC/C(SC(=O)OCC)=C(\C)N(C=O)Cc1cnc(C)nc1N	1.89% [at 35.3 µM]
CO[Si](CCCCl)(OC)OC	1.18%
CCCCOC(=O)C(C)OC(=O)CCC (stereo not given)	5.7%
O=S(=O)(O)c1cc(O)ccc1O	-7.1%
CN(C)CCOCCN(C)CCO	-4.54%
O=c1[nH]c(=O)c2ccccc2o1	-0.376% [at 35.3 µM]
COc1cc2c(Nc3ccc(Br)cc3F)ncnc2cc1OCC1CCN(C)CC1	13.2% [at 35.3 µM]
CO/N=C(/C(=O)N[C@@H]1C(=O)N2C(C(=O)O)=C(Cn3nnc(C)n3)CS[C@H]12)c1csc(N)n1	-7.13% [at 35.3 µM]
COc1cc2c3cc1Oc1cc(ccc1O)C[C@@H]1c4c(cc(OC)c(O)c4Oc4ccc(cc4)C[C@@H]3N(C)CC2)CC[N+]1(C)C	-9.43% [at 35.3 µM]

SMILES	cytotoxicity increase
CC(C)CCCCCCOC(=O)C1CCCCC1C(=O)OCCCCCCC(C)C (stereo not given)	1.84%
C=C(C)C(=O)OCCCCCCOC(=O)C(=C)C	-14.1%
CCOC(=O)CC(CC(=O)OCC)(OC(C)=O)C(=O)OCC	0.541%
O=C1OC(=O)c2cc(Oc3ccc4c(c3)C(=O)OC4=O)ccc21	-0.855%
CC(C)c1ccccc1O	9.81%
CC(=O)Nc1ncc([N+](=O)[O-])s1	3.44% [at 35.3 µM]
NCCc1ccn[nH]1	-2.37% [at 35.3 µM]
O=C1NC2NC(=O)NC2N1 (stereo not given)	-15.7%
Oc1ccccc1Cc1ccccc1O	-2.02%
C[Si]1(C)N[Si](C)(C)N[Si](C)(C)N1	-1.18%
CCCCCCCCCCCCCC(=O)OC	-3.39%
CC(CC(=O)O)CC(C)(C)C (stereo not given)	-7.17%
CCCCC(CC)COC(=O)c1ccccc1 (stereo not given)	-4.41%
CCCCC(C)C(=O)O (stereo not given)	-0.156%
CC1CCC(C(C)(C)S)C(=O)C1 (stereo not given)	3.03%
C1CCN2C[C@@H]3C[C@@H](CN4CCCC[C@@H]34)[C@H]2C1	-1.06% [at 35.3 µM]
Cc1nc([N+](=O)[O-])cn1-c1ccc([N+](=O)[O-])cc1	1.14% [at 35.3 µM]
CC(=O)/C=C/c1ccco1	-8.35%
CC(=O)N(CC(O)CO)c1c(I)c(C(=O)NCC(O)CO)c(I)c(C(=O)NCC(O)CO)c1I (stereo not given)	-9.3% [at 35.3 µM]
CC(=O)OC(C(=O)c1ccccc1)c1ccccc1 (stereo not given)	1.63%
